System: T1, NIM1
T1 construct: gene MGC42105
Conditions: concentration: 1 μM, replicates: in singlicate; n = 1
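Also: KINOMEscan kinase panel screen.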

In order of rising “%Inh” value:
1. Fc1cc(Cl)ccc1Nc1ccnc2cc(-c3ccc(CN4CCCCC4)o3)ccc12 [GW560116]  0%
2. O=S(=O)(c1ccc(-c2ccnc3[nH]ccc23)cc1)N1CCCC1 [GSK846226]  0%
3. O=C(Nc1n[nH]c2nc(-c3nccs3)c(Br)cc12)C1CCCC1 [SB-742609]  0%
4. O=c1cc(N2CCOCC2)nc2n(Cc3cccc(Cl)c3Cl)ccn12 [GSK2286295]  0%
5. COc1ccc2nc(-c3cccc(C)n3)nc(Nc3ccncc3)c2c1 [GSK204919]  0%
6. Cn1ccc2ncnc(Oc3ccc(NC(=O)Nc4ccccc4)cc3)c21  0%
7. COC(=O)c1c(-c2ccccc2)c2cc(C(=O)O)ccc2c(=O)n1Cc1ccccc1  0%
8. COC(=O)c1c(-c2ccccc2)c2cc(OC)ccc2c(=O)n1Cc1ccccc1  0%
9. COc1ccc(Nc2nccc(NCCNC(=O)Nc3ccccc3F)n2)cc1 [GSK1379901]  9%
10. NC(=O)c1nnc2ccccc2c1N  14%
11. O=C1NC(=O)C(N2CCc3ccccc32)=C1c1ccccc1Cl [SB-373598]  16%
12. COc1ccccc1CNC(=O)c1cc(C(=O)c2ccccc2C)c[nH]1 [GSK364507]  16%
13. CS(=O)(=O)c1ccc(-c2nc3n(c2-c2ccncc2)CCC3)cc1 [SKF-105942]  17%
14. COc1cc2ncnc(Nc3ccc4nc(-c5ccccc5)[nH]c4c3)c2cc1OC.Cl [GW282450]  18%
15. O=C(Nc1ccccc1)Nc1cccc(Oc2ccc3nccn3n2)c1  19%
16. CC(C)(C)c1ccc(C(=O)Nc2cn3cc(-c4cccnc4)ccc3n2)cc1  22%
17. Cc1cc(NCC(c2ccccc2)c2ccccc2)nc(NCc2ccc(C(F)(F)F)cc2)n1 [GW497681]  22%
18. COc1cc(Nc2nccc(N3CCC(NC(=O)Nc4cc(C)ccc4C)C3)n2)cc(OC)c1OC (centres unmarked) [GSK1379762]  27%
19. Cl.NC(=O)c1cccc(Nc2nccc(Nc3ccc(Oc4cccc(Cl)c4)c(Cl)c3)n2)c1 [GW659008]  29%
20. Cc1cccc(-c2nc(Nc3ccc4[nH]ncc4c3)c3ccccc3n2)n1 [GW857175]  30%
21. CN(C)CCN(C)C(=O)c1cc(-c2ccncc2)c(-c2ccc(Cl)c(O)c2)o1.Cl.Cl [SB-710397]  35%
22. Cl.Oc1ccc(-c2nc(-c3ccccc3)[nH]c2-c2ccncc2)cc1 [SB-428218]  38%
23. O=C(Nc1ccc2c(c1)OCO2)NC1CCN(c2ccnc(Nc3ccc(F)cc3)n2)C1 (centres unmarked) [GSK1379724]  46%

System: NLK
Conditions: concentration: 1 μM, replicates: in singlicate; n = 1

In order of falling “%Inh” value:
1. CN(C)CCN(C)C(=O)c1cc(-c2ccncc2)c(-c2ccc(Cl)c(O)c2)o1.Cl.Cl [SB-710397]  76%
2. O=C(Nc1n[nH]c2cc(-c3cccc(F)c3F)ccc12)C1CC1 [SB-733894]  72%
3. COc1ccc2nc(-c3cccc(C)n3)nc(Nc3ccncc3)c2c1 [GSK204919]  52%
4. Cc1cccc(-c2nc(Nc3ccncc3)c3ccccc3n2)n1 [GW855857]  47%
5. Cl.Oc1ccc(-c2nc(-c3ccccc3)[nH]c2-c2ccncc2)cc1 [SB-428218]  45%
6. COc1ccccc1CNC(=O)c1cc(C(=O)c2ccccc2C)c[nH]1 [GSK364507]  40%
7. COc1cc2ncnc(Nc3ccc4nc(-c5ccccc5)[nH]c4c3)c2cc1OC.Cl [GW282450]  38%
8. O=C(Nc1n[nH]c2nc(-c3nccs3)c(Br)cc12)C1CCCC1 [SB-742609]  31%
9. O=c1cc(N2CCOCC2)nc2n(Cc3cccc(Cl)c3Cl)ccn12 [GSK2286295]  28%
10. Cc1ccc(C(=O)Nc2ccc(Nc3ccnc4cc(-c5ccccn5)ccc34)cc2O)cc1.Cl [GW440146]  22%
11. O=C(Nc1ccccc1)Nc1cccc(Oc2ccc3nccn3n2)c1  22%
12. Cl.NC(=O)c1cccc(Nc2nccc(Nc3ccc(Oc4cccc(Cl)c4)c(Cl)c3)n2)c1 [GW659008]  21%
13. Clc1cc(Cl)cc(Nc2ccnc(Nc3cc(Cl)cc(Cl)c3)n2)c1 [GSK175726]  17%
14. COc1ccc(CNC(=O)NC2CCN(c3ccnc(Nc4cc(OC)c(OC)c(OC)c4)n3)C2)cc1 (centres unmarked) [GSK1379748]  17%
15. Fc1cc(Cl)ccc1Nc1ccnc2cc(-c3ccc(CN4CCCCC4)o3)ccc12 [GW560116]  16%
16. COc1cc2ncn(-c3cc(OCC4CCCO4)c(C(N)=O)s3)c2cc1OC (centres unmarked) [GSK204607]  15%
17. O=S(=O)(c1ccc(-c2ccnc3[nH]ccc23)cc1)N1CCCC1 [GSK846226]  14%
18. O=C(Nc1ccc2c(c1)OCO2)NC1CCN(c2ccnc(Nc3ccc(F)cc3)n2)C1 (centres unmarked) [GSK1379724]  12%
19. Cn1cncc1-c1ccc2ncnc(Nc3ccc(OCc4ccccc4)cc3)c2c1 [GW320571]  11%
20. Cc1cccc(-c2nc(-c3ccc(S(C)(=O)=O)cc3)sc2-c2ccnc(NCCc3ccccc3)c2)c1  11%
21. Cn1ccc2ncnc(Oc3ccc(NC(=O)Nc4ccccc4)cc3)c21  11%
22. COc1ccc(Nc2nccc(-c3cccc(NC(=O)c4cc5cc(F)ccc5[nH]4)c3)n2)cc1 [GSK1229782]  9%
23. COc1ccc(Nc2nccc(NCCNC(=O)Nc3ccccc3F)n2)cc1 [GSK1379901]  7%
24. Cn1ccc2ncnc(Oc3cccc(C(=O)Nc4ccccc4)c3)c21  4%
25. O=C1NC(=O)C(N2CCc3ccccc32)=C1c1ccccc1Cl [SB-373598]  2%
26. NC(=O)c1nnc2ccccc2c1N  2%
27. CC(C)(C)c1ccc(C(=O)Nc2cn3cc(-c4cccnc4)ccc3n2)cc1  1%
28. Cc1cccc(-c2nc(Nc3ccc4[nH]ncc4c3)c3ccccc3n2)n1 [GW857175]  1%
29. Cl.c1ccc(-c2n[nH]cc2-c2ccnc(-c3ccc(CN4CCOCC4)cc3)c2)nc1 [GW776245]  0%
30. CC(C)(C)c1ccc(C(=O)Nc2cn3cc(Cl)ccc3n2)cc1  0%
31. CCn1c(-c2ccccn2)nc2cnccc21 [SB-736398]  0%
32. COc1cc(Nc2nccc(N3CCC(NC(=O)Nc4cc(C)ccc4C)C3)n2)cc(OC)c1OC (centres unmarked) [GSK1379762]  0%
33. COC(=O)c1c(-c2ccccc2)c2cc(C(=O)O)ccc2c(=O)n1Cc1ccccc1  0%
34. CS(=O)(=O)c1ccc(-c2nc3n(c2-c2ccncc2)CCC3)cc1 [SKF-105942]  0%
35. Cc1cc(NCC(c2ccccc2)c2ccccc2)nc(NCc2ccc(C(F)(F)F)cc2)n1 [GW497681]  0%
36. COC(=O)c1c(-c2ccccc2)c2cc(OC)ccc2c(=O)n1Cc1ccccc1  0%
